The text below walks through data of PubChem BioAssay (EPA / NIEHS).

Where “and” joins values, the source holds several entries; their conditions need not be identical. Equal entries are not always repeated. Some structures have more than one record in an assay (separate samples or runs), and their calls can disagree. Calls of active or inactive are those of the source. The calls were made as follows: active = hit-call score of the fitted dose curve at least 0.9, where 1 is the maximum; inactive = score below 0.9.

This experiment in a line: ATG_MRE_CIS: Attagene CIS-FACTORIAL HepG2 Assay for human Metal Responsive Element (MRE) (AID 2282954). The conditions noted are these: HepG2 MRE cis-reporter transcription, Attagene multiplex; actives raise or lower the signal. The procedure: ATG_CIS is a cell-based, multiplexed-readout assay that uses HepG2, a human liver cell line, with measurements taken at 24 hours after chemical dosing in a 24-well plate.ATG_MRE_CIS is one of 52 assay component(s) measured or calculated from the ATG_CIS assay. It is designed to make measurements of mRNA induction, a form of inducible reporter, as detected with fluorescence intensity signals by Reverse transcription polymerase chain reaction (RT-PCR) and Capillary electrophoresis technology.Data from the assay component ATG_MRE_CIS was analyzed into 1 assay endpoint. This assay endpoint, ATG_MRE_CIS, was analyzed with bidirectional fitting relative to DMSO as the negative control and baseline of activity. Using a type of inducible reporter, measures of mRNA for gain or loss-of-signal activity can be used to understand the reporter gene at the transcription factor-level as they relate to the gene MTF1. Furthermore, this assay endpoint can be referred to as a primary readout, because this assay has produced multiple assay endpoints where this one serves a reporter gene function. To generalize the intended target to other relatable targets, this assay endpoint is annotated to the dna binding intended target family, where the subfamily is zinc finger.
Human liver HepG2 cells are transiently transfected with multiple reporter transcription units (MRTUs) in 6-well plates using FuGene 6 reagent (Roche; 3 ml FuGene/1 mg DNA). The MRTU constructs are regulated by a cis-regulating element (promoter). […] A major difference between the CIS and TRANS system is that in CIS activities of endogenous TFs are measured, whereas the TRANS assay evaluates changes in activities of exogenous, chimeric NR-Gal4 proteins. […] At the end of 24 hour incubation, total RNA was isolated using TriZol reagent (Invitrogen). The isolated RNA is then reverse-transcribed using oligo(dT) primer and Mo-MLV reverse transcriptase (Invitrogen) with DNAse I (Ambion) treatment for 30 min. The one-tenth of the produced cDNA was amplified by PCR using Taq DNA polymerase (Invitrogen) and two reporter sequence-specific primers. The PCR products were fluorescently labeled by primer extension with 6-arboxyfluorescein (6-FAM) 5'-labeled reporter sequence-specific primer (2 min at 95 C, 20 s at 68 C and 10 min at 72 C) and these products were digested with 5U of HpaI (New England Biolabs) for 2h at 37 C. The fragments were purified using Qiaquick PCR columns (Qiagen), analyzed on an ABI 3130xL genetic analyzer (Applied Biosystems) with peak positions identified by using a set of X-rhodamine (ROX)-labeled MapMarker1000 molecular weight standards (BioVentures). The raw capillary electrophoresis data was processed using Attagraph software (Attagene).
On to `C=Cc1ccc(O)c(OC)c1`, for which the result was inactive. In the case of `Clc1ccc(Nc2nnc(Cc3ccncc3)c3ccccc23)cc1`, the AC50 was 27.6 µM (active). As to `CCCCCCCCCCCC`, the outcome was inactive.

With `Cc1ccc(C(=O)c2ccccc2)cc1`, the compound was called inactive. Still for that read-out and setting: as for `CCCCCCCCCCCCCCC`, the entry is “inactive”. Still for that read-out and setting: the value for `C=CC(C)(CCC=C(C)C)OC(C)=O` (stereo not given) was “inactive”; that for `Cc1cc(Cc2cc(C)cc(C(C)(C)C)c2O)c(O)c(C(C)(C)C)c1` was “inactive”. In the case of `FC(F)(F)C(F)(F)C(F)(F)C(F)(F)I`, the result was inactive. In the case of `c1ccc(CNc2ncnc3c2ncn3C2CCCCO2)cc1` (stereo not given), the compound was classed as inactive.

Turning to `c1cc[nH]c1`, the compound was classed as inactive. On the same count and under the same terms, as for `CCOC=C(C(=O)OCC)C(=O)OCC`, the entry is “inactive”.

As to `CC(C)(c1ccc(Oc2ccc(N)cc2)cc1)c1ccc(Oc2ccc(N)cc2)cc1`, the AC50 is 2.77 µM (active). For `Cc1cc(C(=C2C=CC(=Nc3ccc(S(=O)(=O)O)cc3)C=C2)c2ccc(Nc3ccc(S(=O)(=O)O)cc3)cc2)cc(S(=O)(=O)O)c1N`, the result was inactive. On to `CCC(=O)O`, for which the compound was called inactive. For `FC(F)(F)C(F)(F)C(F)(F)Br`, the compound was classed as inactive. On the same count and under the same terms, the value for `FC(F)(F)C1(F)C(F)(F)C(F)(F)C(F)(F)C1(F)F` was “inactive”; that for `CC(C)C=O` was “inactive”; that for `O=CC(F)(F)C(F)(F)C(F)(F)C(F)F` was “inactive”. Consider `Cc1ccccc1C(OCCN(C)C)c1ccccc1` (stereo not given), for which the outcome was inactive and the AC50 was 151 µM (active).

On to `CC(=O)Nc1ccc(O)cc1`, for which the result was inactive. Consider `C=C(c1ccc(C(=O)O)cc1)c1cc2c(cc1C)C(C)(C)CCC2(C)C`, for which the concentration at half-maximal activity (AC50) was 13.8 µM (active) and 23 µM (active). Turning to `Cc1cncc(C)c1`, the call was inactive.

`CCCCCCCCCCCC(=O)O`: the compound was called inactive and the AC50 is 181 µM (active).

In the case of `NCc1cccc(CN)c1`, the compound was classed as inactive. The same measure, in the same setting: the value for `CCc1cccc(CC)c1NC(=O)C(=O)O` was “inactive”. The same measure, in the same setting: the value for `COC(=O)CC(C(C)=O)C(=O)OC` (stereo not given) was “inactive”. On to `CN(C)c1ccc(C(=C2C=CC(=[N+](C)C)C=C2)c2ccccc2)cc1`, for which the AC50 is 1.46 µM (active) and 1.3 µM (active).

Regarding `OCC(F)(F)C(F)(F)C(F)(F)C(F)(F)C(F)(F)C(F)(F)C(F)(F)C(F)(F)C(F)(F)C(F)(F)C(F)(F)F`, the call was inactive.

Take `CCCCc1ccc2ccccc2c1S(=O)(=O)O`: the compound was called inactive.

Take `C=CCOCC(CO)(CO)CO`: the result was inactive.

On to `FC(OC(F)(F)C(F)(F)C(F)(F)F)C(F)(F)F` (stereo not given), for which the compound was classed as inactive. `COCC1CCC(CO)CC1` (stereo not given): the outcome was inactive.

`CC(O)COc1ccccc1` (stereo not given): the compound was classed as inactive. `C=CC(=C)CC/C=C(\C)CCC=C(C)C`: the compound was classed as inactive. Same read-out and setting: as for `Cc1cc(=O)oc2cc(O)ccc12`, the entry is “inactive”; as for `c1cc2cccc3c4cccc5cccc(c(c1)c23)c54`, “inactive”; as for `Oc1cc2ccccc2cc1O`, “inactive”. Consider `O=C(Nc1ccc(Cl)c(Cl)c1)c1cc(Cl)cc(Cl)c1O`, for which the AC50 is 25.8 µM (active).

By AC50 is commonly meant the concentration at which the activity in the assay is half-maximal.
